Measured values reported in PubChem BioAssay (EPA / NIEHS).
“And” between values parts separate entries of the source, which are not always exact repeats. Equal entries are not always repeated. A structure can be active in one record and inactive in another. The source made the active and inactive calls. The calls were made as follows: active = hit-call score of the fitted dose curve at least 0.9, where 1 is the maximum; inactive = score below 0.9.

Legend:
[1] = ATG_E_Box_CIS: Attagene CIS-FACTORIAL HepG2 Assay for human Enhancer Box (E-box) (AID 2282936); conditions: HepG2 E-box cis-reporter transcription, actives raise or lower the signal
Summary of the method: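 DMSO served as negative control and baseline for bidirectional fitting. Human hepatoma HepG2 cells, transiently transfected with cis-reporter constructs, were dosed 24 h; reporter mRNA read by RT-PCR and capillary electrophoresis.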

[2] = ATG_M_61_CIS: Attagene CIS-FACTORIAL HepG2 Assay for M61 Transcription Factor (Internal Marker) (AID 2282937); conditions: HepG2 Attagene CIS-FACTORIAL M61 internal marker reporter; actives raise or lower the signal
Summary of the method: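 Human liver HepG2, transient MRTU transfection (cis promoter elements), 24 h compound. Total RNA → oligo(dT) RT → PCR → FAM label → HpaI → CE. Internal background marker; bidirectional fitting, DMSO = baseline.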

[3] = ATG_EGR_CIS: Attagene CIS-FACTORIAL HepG2 Assay for human Early Growth Response 1 (EGR1) (AID 2282938); conditions: HepG2 Attagene CIS-FACTORIAL EGR reporter mRNA; actives raise or lower the signal
Summary of the method: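 Transient transfection of human HepG2 with multiple cis-regulated reporter units, chemical exposure 24 h, total RNA isolated. Reverse transcription, PCR, fluorescent labelling and capillary electrophoresis quantify reporter transcripts; activity fitted bidirectionally against DMSO.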

[4] = ATG_M_19_CIS: Attagene CIS-FACTORIAL HepG2 Assay for M19 Transcription Factor (Internal Marker) (AID 2282939); conditions: HepG2 Attagene CIS-FACTORIAL M19 internal marker reporter; actives raise or lower the signal
Summary of the method: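 Background-control endpoint from a multiplexed HepG2 reporter panel. Cells carrying cis-regulated reporter constructs are treated 24 h, then reporter transcripts are amplified, fluorescently labelled and sized by capillary electrophoresis. DMSO defines baseline.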

[5] = ATG_ERE_CIS: Attagene CIS-FACTORIAL HepG2 Assay for Estrogen Response Element (ERE) (AID 2282940); conditions: HepG2 ERE cis-reporter, Attagene RNA transcript; actives raise or lower the signal
Summary of the method: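 Cells used were human hepatoma HepG2, transfected with multiple reporter transcription units under cis-regulatory promoters. Reporter mRNA, read 24 h post-dosing via fluorescent RT-PCR products on capillary electrophoresis, was fitted bidirectionally relative to DMSO.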

[6] = ATG_Ets_CIS: Attagene CIS-FACTORIAL HepG2 Assay for human Erythroblast Transformation Specific (ETS) (AID 2282941); conditions: HepG2 ETS cis-reporter transcription, actives raise or lower the signal
Summary of the method: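 HepG2 cells transiently transfected with cis-promoter reporter transcription units were dosed for 24 h; reporter mRNA was measured by RT-PCR, 6-FAM primer extension, HpaI digestion and capillary electrophoresis, with bidirectional fitting against DMSO baseline.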

[7] = target: Hepatocyte nuclear factor 3-beta (Homo sapiens) (UniProt Q9Y261); experiment: ATG_FoxA2_CIS: Attagene CIS-FACTORIAL HepG2 Assay for human Forkhead box A2 (FOXA2) (AID 2282942); conditions: HepG2 cis-reporter transcription factor activity, 24 h; actives raise or lower the signal
Summary of the method: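 Transient MRTU transfection of HepG2 liver cells; 24 h treatment; total RNA → oligo(dT) RT → PCR → FAM primer extension → HpaI cut → CE. Bidirectional fit vs DMSO.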

[8] = ATG_FoxO_CIS: Attagene CIS-FACTORIAL HepG2 Assay for human Forkhead box O (FoxO) (AID 2282943); conditions: HepG2 Attagene cis-reporter, FoxO element, mRNA; actives raise or lower the signal
Summary of the method: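 Human hepatoma HepG2 cells carry transiently introduced reporter transcription units controlled by cis promoter elements. Chemical treatment lasted 24 h, and mRNA signal was compared with DMSO.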

[9] = ATG_GATA_CIS: Attagene CIS-FACTORIAL HepG2 Assay for human GATA Binding Protein (AID 2282944); conditions: HepG2 GATA cis-element reporter, Attagene multiplex mRNA; actives raise or lower the signal
Summary of the method: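 Endogenous transcription factor activity was captured through cis-promoter-driven reporters in transfected HepG2 cells. After 24 h exposure, reporter transcripts were quantified by RT-PCR with fluorescent capillary electrophoresis, and responses fitted both directions against DMSO.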

[10] = ATG_ISRE_CIS: Attagene CIS-FACTORIAL HepG2 Assay for human Interferon Regulatory Factor 1 (IRF1) binding to an Interferon-Stimulated Response Element (ISRE) (AID 2282948); conditions: HepG2 ISRE cis-reporter (Attagene), mRNA transcription readout; actives raise or lower the signal
Summary of the method: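 HepG2 cells transiently transfected with multiplexed cis-promoter reporter units; after 24 h compound exposure, reporter mRNA quantified by RT-PCR, FAM labelling, HpaI digestion and capillary electrophoresis. Bidirectional fit versus DMSO baseline.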

[11] = ATG_M_32_CIS: Attagene CIS-FACTORIAL HepG2 Assay for M32 Transcription Factor (Internal Marker) (AID 2282949); conditions: HepG2 Attagene cis-factorial M32 reporter, mRNA; actives raise or lower the signal;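 also: background control marker of the multiplexed CIS panel rather than a real target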
Summary of the method: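 Internal background marker read-out: RT-PCR/capillary electrophoresis fluorescence of reporter transcripts from transiently transfected HepG2 cells after 24 h chemical exposure. Activity fitted bidirectionally relative to DMSO negative control.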

[12] = target: Hypoxia-inducible factor 1-alpha (Homo sapiens) (UniProt Q16665); experiment: ATG_HIF1a_CIS: Attagene CIS-FACTORIAL HepG2 Assay for human Hypoxia Inducible Factor 1 (HIF1A) (AID 2282951); conditions: HepG2 Attagene cis-factorial HIF1a reporter transcription; actives raise or lower the signal
Summary of the method: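 Transient MRTU transfection of human HepG2 liver cells, 24 h compound treatment, then total RNA isolation, oligo(dT) reverse transcription, PCR amplification, fluorescent labelling and capillary electrophoresis of reporter fragments. Gain or loss relative to DMSO.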

[13] = target: Heat shock factor protein 1 (Homo sapiens) (UniProt Q00613); experiment: ATG_HSE_CIS: Attagene CIS-FACTORIAL HepG2 Assay for human Heat Shock Transcription Factor 1 (HSE) (AID 2282953); conditions: HepG2 HSE cis-reporter, Attagene RNA transcription; actives raise or lower the signal
Summary of the method: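 Cells were transfected with cis-element-driven reporter constructs, dosed for 24 h, then total RNA was reverse-transcribed and reporter cDNA amplified, FAM-labelled and digested with HpaI. Fragments were resolved by capillary electrophoresis; gain or loss was fitted against DMSO.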

[14] = ATG_MRE_CIS: Attagene CIS-FACTORIAL HepG2 Assay for human Metal Responsive Element (MRE) (AID 2282954); conditions: HepG2 MRE cis-reporter transcription, Attagene multiplex; actives raise or lower the signal
Summary of the method: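 After a 24 h chemical exposure, transiently transfected HepG2 cells yield RNA whose reporter sequences are amplified, FAM-labelled and sized by capillary electrophoresis. Curves are fitted bidirectionally relative to DMSO.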

[15] = ATG_M_06_CIS: Attagene CIS-FACTORIAL HepG2 Assay for M06 Transcription Factor (Internal Marker) (AID 2282950); conditions: HepG2 Attagene CIS-FACTORIAL M06 internal marker reporter; actives raise or lower the signal
Summary of the method: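 Steps: transfect HepG2 with multiplexed cis-element reporter constructs; dose chemical 24 h; extract RNA with DNase treatment; reverse-transcribe, PCR-amplify, 6-FAM label, HpaI digest; separate fragments by capillary electrophoresis. Activity fitted both directions versus DMSO.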

[16] = target: Hepatocyte nuclear factor 6 (Homo sapiens) (UniProt Q9UBC0); experiment: ATG_HNF6_CIS: Attagene CIS-FACTORIAL HepG2 Assay for human Hepatocyte Nuclear Factor 6 (HNF6) (AID 2282952); conditions: HepG2 Attagene cis-factorial HNF6 reporter transcription; actives raise or lower the signal
Summary of the method: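 HepG2 cells transiently transfected with cis-element-driven multiplexed reporter units measuring endogenous transcription factor activity. After 24 h exposure, reporter mRNA quantified by RT-PCR, FAM-labelled fragments and capillary electrophoresis; bidirectional fitting versus DMSO.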

[17] = ATG_PBREM_CIS: Attagene CIS-FACTORIAL HepG2 Assay for human Phenobarbital-responsive Enhancer Module (PBREM) (AID 2282955); conditions: HepG2 PBREM cis-reporter, Attagene multiplexed transcription; actives raise or lower the signal
Summary of the method: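 Endogenous transcription factors in human liver HepG2 cells drive a PBREM cis-element reporter, whose transcript level after 24 h treatment is quantified by RT-PCR with capillary electrophoresis; activity fitted in both directions against DMSO.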

[18] = ATG_GLI_CIS: Attagene CIS-FACTORIAL HepG2 Assay for human Zinc Finger Protein GLI1 (AID 2282945); conditions: HepG2, Attagene cis-factorial reporter mRNA, GLI element; actives raise or lower the signal
Summary of the method: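 Bidirectional curve fits relative to DMSO, using reporter mRNA levels from RT-PCR plus capillary electrophoresis. Cells were HepG2 transiently carrying cis-regulated reporter constructs, harvested 24 h after dosing.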

[19] = target: Bile acid receptor (Homo sapiens) (UniProt Q96RI1); experiment: ATG_IR1_CIS: Attagene CIS-FACTORIAL HepG2 Assay for human Nuclear Receptor Subfamily 1 Group H Member 4 (NR1H4), IR1 submotif (AID 2282946); conditions: IR1 reporter transcription, actives raise or lower the signal
Summary of the method: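 Cells (human HepG2) carry transiently transfected cis-promoter reporter transcription units. Compounds are incubated 24 h, total RNA is reverse-transcribed and amplified, and labelled fragments are resolved by capillary electrophoresis. Curves use DMSO as baseline.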

Measured: AC50

Sequence of Hepatocyte nuclear factor 3-beta (Homo sapiens) (Q9Y261 whole entry, looked up): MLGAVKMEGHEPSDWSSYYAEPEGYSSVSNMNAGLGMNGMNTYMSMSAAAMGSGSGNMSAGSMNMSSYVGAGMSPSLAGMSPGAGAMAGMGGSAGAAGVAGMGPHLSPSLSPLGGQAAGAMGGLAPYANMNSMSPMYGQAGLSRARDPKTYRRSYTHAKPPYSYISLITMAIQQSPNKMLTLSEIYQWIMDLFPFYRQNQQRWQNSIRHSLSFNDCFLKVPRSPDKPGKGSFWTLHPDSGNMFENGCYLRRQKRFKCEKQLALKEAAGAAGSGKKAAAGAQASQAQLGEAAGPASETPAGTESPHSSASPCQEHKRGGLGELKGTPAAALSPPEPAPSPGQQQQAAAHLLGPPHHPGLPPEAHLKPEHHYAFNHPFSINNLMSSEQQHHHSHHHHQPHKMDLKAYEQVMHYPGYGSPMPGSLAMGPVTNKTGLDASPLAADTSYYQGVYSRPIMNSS
Sequence of Heat shock factor protein 1 (Homo sapiens) (Q00613 whole entry, looked up, the tested form may be a part): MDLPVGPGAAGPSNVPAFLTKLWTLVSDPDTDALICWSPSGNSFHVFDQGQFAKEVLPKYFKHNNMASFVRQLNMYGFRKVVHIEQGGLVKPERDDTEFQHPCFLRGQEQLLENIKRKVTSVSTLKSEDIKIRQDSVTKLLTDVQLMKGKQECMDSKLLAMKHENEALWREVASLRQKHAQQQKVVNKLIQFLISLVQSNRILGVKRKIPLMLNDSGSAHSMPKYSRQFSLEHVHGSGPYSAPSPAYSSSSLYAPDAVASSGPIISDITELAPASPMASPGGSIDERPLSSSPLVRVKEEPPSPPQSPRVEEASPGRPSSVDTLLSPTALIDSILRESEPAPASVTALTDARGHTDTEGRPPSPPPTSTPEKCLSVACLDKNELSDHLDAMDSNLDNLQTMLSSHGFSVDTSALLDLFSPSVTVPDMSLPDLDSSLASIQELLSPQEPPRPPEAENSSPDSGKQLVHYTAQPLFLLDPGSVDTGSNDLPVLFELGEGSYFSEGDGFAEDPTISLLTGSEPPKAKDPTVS
Sequence of Hypoxia-inducible factor 1-alpha (Homo sapiens) (Q16665 whole entry, looked up, the tested form may be a part): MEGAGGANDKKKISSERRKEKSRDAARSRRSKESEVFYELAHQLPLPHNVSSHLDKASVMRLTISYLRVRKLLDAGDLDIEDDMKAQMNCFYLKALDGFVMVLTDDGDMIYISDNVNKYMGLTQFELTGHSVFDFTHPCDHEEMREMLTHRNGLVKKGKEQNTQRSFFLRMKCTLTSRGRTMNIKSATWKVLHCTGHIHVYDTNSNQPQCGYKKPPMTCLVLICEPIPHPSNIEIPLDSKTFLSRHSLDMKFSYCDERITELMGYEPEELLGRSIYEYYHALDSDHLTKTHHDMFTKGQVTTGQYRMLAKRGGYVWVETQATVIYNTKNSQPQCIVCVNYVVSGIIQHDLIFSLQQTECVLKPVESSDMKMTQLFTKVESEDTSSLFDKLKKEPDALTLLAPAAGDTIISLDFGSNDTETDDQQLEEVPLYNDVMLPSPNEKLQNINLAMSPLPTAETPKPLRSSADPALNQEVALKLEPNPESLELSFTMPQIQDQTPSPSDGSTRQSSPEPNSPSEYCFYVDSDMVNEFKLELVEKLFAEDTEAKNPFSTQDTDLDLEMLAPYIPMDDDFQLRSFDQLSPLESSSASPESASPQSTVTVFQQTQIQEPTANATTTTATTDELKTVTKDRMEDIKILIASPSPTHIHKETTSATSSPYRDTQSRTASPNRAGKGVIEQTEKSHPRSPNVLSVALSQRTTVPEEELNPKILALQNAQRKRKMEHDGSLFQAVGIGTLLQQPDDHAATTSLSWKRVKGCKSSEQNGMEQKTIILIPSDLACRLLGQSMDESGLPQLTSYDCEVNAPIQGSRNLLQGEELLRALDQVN
Sequence of Hepatocyte nuclear factor 6 (Homo sapiens) (Q9UBC0 whole entry, looked up, the tested form may be a part): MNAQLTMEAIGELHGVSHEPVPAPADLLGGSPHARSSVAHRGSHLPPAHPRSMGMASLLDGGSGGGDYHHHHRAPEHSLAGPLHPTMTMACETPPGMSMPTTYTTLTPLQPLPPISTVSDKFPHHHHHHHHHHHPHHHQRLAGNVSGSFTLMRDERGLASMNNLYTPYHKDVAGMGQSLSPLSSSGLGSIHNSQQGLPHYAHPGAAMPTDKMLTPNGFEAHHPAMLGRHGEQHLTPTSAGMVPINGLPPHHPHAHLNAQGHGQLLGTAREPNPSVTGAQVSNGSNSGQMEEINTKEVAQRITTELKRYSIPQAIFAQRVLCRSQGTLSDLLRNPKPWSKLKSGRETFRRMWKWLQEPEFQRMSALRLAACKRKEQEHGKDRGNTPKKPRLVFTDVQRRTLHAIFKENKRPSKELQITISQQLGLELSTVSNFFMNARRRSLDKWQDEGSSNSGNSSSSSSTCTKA
Sequence of Bile acid receptor (Homo sapiens) (Q96RI1 whole entry, looked up, the tested form may be a part): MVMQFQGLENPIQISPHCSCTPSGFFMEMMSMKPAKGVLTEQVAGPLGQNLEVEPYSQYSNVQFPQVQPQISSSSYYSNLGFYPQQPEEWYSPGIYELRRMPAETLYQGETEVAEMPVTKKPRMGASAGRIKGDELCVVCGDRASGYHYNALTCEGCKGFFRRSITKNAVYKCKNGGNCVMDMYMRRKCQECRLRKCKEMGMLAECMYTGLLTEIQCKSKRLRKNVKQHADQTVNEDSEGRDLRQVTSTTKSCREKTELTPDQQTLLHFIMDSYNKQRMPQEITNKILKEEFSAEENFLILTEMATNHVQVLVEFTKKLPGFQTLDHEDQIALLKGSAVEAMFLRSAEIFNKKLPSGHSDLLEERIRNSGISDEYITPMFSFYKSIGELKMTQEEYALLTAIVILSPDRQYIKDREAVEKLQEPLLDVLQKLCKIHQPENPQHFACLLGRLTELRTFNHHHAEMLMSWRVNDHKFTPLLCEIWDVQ

CCC(=O)O[C@H]1CC[C@H]2[C@@H]3CCC4=CC(=O)CC[C@]4(C)[C@H]3CC[C@]12C
active: [3] 100 µM and 77.1 µM and 129 µM | [5] 9.04 nM and 9.14 nM and 8.84 nM | [7] 187 µM | [8] 135 µM and 185 µM | [9] 140 µM | [10] 100 µM and 131 µM | [12] 100 µM and 122 µM | [13] 159 µM [middle of 4 runs] | [14] 136 µM [middle of 4 runs]
inactive: [1] | [2] | [4] | [6] | [7] | [8] | [9] | [10] | [11] | [12]

Cc1ccccc1[N+](=O)[O-]
not listed: [2] | [13] | [16] | [17] | [18] | [19]
inactive: all other assays above

Nn1cnnc1
active: [5] 39.5 µM
not listed: [2] | [15] | [17] | [18] | [19]
inactive: all other assays above

CCCCCCCCCc1ccc(O)cc1
active: [1] 63.2 µM | [9] 49.7 µM | [11] 166 µM | [12] 178 µM | [14] 17.5 µM
inactive: [1] | [3] | [4] | [6] | [7] | [8] | [9] | [10] | [11] | [12] | [13] | [14] | [17]

CN(C)c1nc(=O)n(C2CCCCC2)c(=O)n1C
not listed: [2] | [15] | [17]
inactive: all other assays above

ClC1=C(Cl)[C@]2(Cl)[C@@H]3[C@H]4C[C@H]([C@@H]5O[C@H]45)[C@@H]3[C@@]1(Cl)C2(Cl)Cl
active: [5] 0.279 µM
not listed: [2] | [15] | [16] | [17] | [19]
inactive: all other assays above

O=S(=O)(O)C(F)(F)C(F)(F)C(F)(F)C(F)(F)F
not listed: [2] | [17] | [19]
inactive: all other assays above
